Assay [1] relates to DLD1. Kind of assay: cell viability (CellTiter-Glo) relative to plate median (fraction of plate median); higher = more viable cells. The settings on record: 5 µM; treatment time 24 h; reporter: 7TFP. In short, it runs like this:
(§1)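 Library compounds were added at a final concentration of 5 µM for 24 h to colorectal cancer cells stably transduced with a lentiviral TCF/Wnt firefly luciferase reporter. Reported values are firefly luciferase or CellTiterGlo luminescence, normalised per well to the plate median. Each value averages two independent replicates.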

For another assay, the system named is HCT116. Described as above. As to conditions: 5 µM; treatment time 24 h; reporter: TCF4/Wnt. In short, it runs like this:
as §1

Assay [2] relates to SW480. Described as above. As to conditions: 5 µM; treatment time 24 h; reporter: 7TFP. A digest of the protocol: as §1
Assay [3] deals with DLD1. Nature of the assay: TCF/Wnt firefly luciferase reporter signal relative to plate median (fraction of plate median); higher = higher Wnt reporter signal. The settings on record: 5 µM; treatment time 24 h; reporter: 7TFP. In short, it runs like this:
as §1
(In a reporter assay the amount or activity of a reporter protein is the signal.)

For assay [4], the system named is SW480. The description is as above. As to conditions: 5 µM; treatment time 24 h; reporter: 7TFP. A digest of the protocol:
as §1

± gives the standard deviation of the averaged measurements.

Take `CC(=O)O[C@H]1C[C@@]2(C)[C@H](c3ccoc3)OC(=O)[C@H]3O[C@]32[C@@]2(C)C1[C@]1(C)C(C[C@H]2OC(C)=O)C(C)(C)[C@H](OC(C)=O)C[C@@H]1OC(C)=O` (stereo partly drawn) [11alpha-ACETOXYKHIVORIN]: the cell viability is 0.973 ± 0.014 in the assay on DLD1 [1], 0.895 ± 0.088 in the assay with HCT116 and 0.941 ± 0.013 with SW480 [2]. Moreover, the “TCF/Wnt firefly luciferase reporter signal” value with DLD1 [3] stood at 1 ± 0.14; in the assay on SW480 [4] it was 1.05 ± 0.11.
Taken in the same sequence, the figures for `CC12CCCC(O)(C1)C1CC(C)(C)C1CC2` (stereo not drawn) [beta-CARYOPHYLLENE ALCOHOL] were 0.91 ± 0.072, 1.12 ± 0.14, 1 ± 0.04, 1.1 ± 0.028 and 1.04 ± 0.028.
On the same counts, the results for `CC(C)C[C@H]1C(=O)N2CCC[C@H]2C(=O)N1O` [Cyclo(hydroxyleucylprolyl)] are 0.978 ± 0.074, 0.973 ± 0.081, 0.988 ± 0.088, 0.949 ± 0.0042 and 1.05 ± 0.071.
On the same counts, the results for `CN(Cc1cnc2nc(N)nc(N)c2n1)c1ccc(C(=O)N[C@@H](CCC(=O)O)C(=O)O)cc1` are 0.475 ± 0.1, 1.055 ± 0.0071, 1.1, 0.739 ± 0.3 and 1.07 ± 0.064.
For `C[C@H](N)CO`, the cell viability in the assay with DLD1 [1] was 0.911 ± 0.034; in the assay with HCT116, 0.902 ± 0.047; with SW480 [2], 0.93 ± 0.035. The “TCF/Wnt firefly luciferase reporter signal” value in the assay with DLD1 [3] came out at 0.908 ± 0.058; with SW480 [4], 1.12 ± 0.092.
Regarding `COc1ccc2c(c1)OC1(O)COc3cc(OC)c(OC)cc3C1=C2` (stereo not given), the results for the cell viability with DLD1 [1], in the assay on HCT116 and in the assay with SW480 [2] were 1.01 ± 0.035, 1.05 ± 0.05 and 1.08 ± 0.035, respectively. The “TCF/Wnt firefly luciferase reporter signal” value turned out to be 0.985 ± 0.13 with DLD1 [3] and 0.895 ± 0.075 in the assay with SW480 [4].
Turning to `C=CCc1ccc(OC(=O)c2ccccc2)c(OC)c1`, the cell viability came to 1.02 ± 0.14 in the assay on DLD1 [1], 1.07 ± 0.05 with HCT116 and 1.02 ± 0.063 in the assay with SW480 [2]. In addition, the “TCF/Wnt firefly luciferase reporter signal” value in the assay with DLD1 [3] was determined as 1.22 ± 0.014; in the assay on SW480 [4], 1 ± 0.14.
For `Oc1cc2c(cc1O)C1c3ccc(O)c(O)c3OCC1(O)C2` (stereo not given), the cell viability with DLD1 [1] turned out to be 1.03 ± 0.028; with HCT116, 1.04 ± 0.028; in the assay with SW480 [2] it was 1 ± 0.023. For the same compound, the “TCF/Wnt firefly luciferase reporter signal” value in the assay on DLD1 [3] came to 0.944 ± 0.035; in the assay with SW480 [4], 1.04 ± 0.035.
Taken in the same sequence, the figures for `O=C(O)c1cc2ccccc2[nH]1` were 0.968 ± 0.011, 0.994 ± 0.08, 1.04 ± 0.028, 1.12 and 1.08 ± 0.021.
For `C[C@H]1CC[C@@H](C(C)(C)O)CC2=C1CC[C@@H]2C`, the cell viability is 0.964 ± 0.079 in the assay with DLD1 [1], 1.025 ± 0.0071 with HCT116 and 0.9715 ± 0.0078 in the assay with SW480 [2]. Further, the results for the “TCF/Wnt firefly luciferase reporter signal” value in the assay on DLD1 [3] and in the assay with SW480 [4] were 0.907 ± 0.11 and 0.86 ± 0.016, respectively.
On the same counts, the results for `CC(N/C(=N\C#N)Nc1ccncc1)C(C)(C)C` (stereo not given) are 0.99 ± 0.043, 0.904 ± 0.0014, 0.989 ± 0.1, 0.799 ± 0.04 and 0.941 ± 0.073.
Taken in the same sequence, the figures for `CC(C(=O)O)c1cccc(Oc2ccccc2)c1` (stereo not given) were 0.968 ± 0.088, 0.98 ± 0.0057, 0.988 ± 0.06, 1.04 ± 0.085 and 1.11 ± 0.042.
For the compound `C1CCN2C[C@@H]3C[C@H](CN4CCCC[C@@H]34)[C@H]2C1`, the figures for the cell viability with DLD1 [1], with HCT116 and with SW480 [2] were 0.938 ± 0.076, 0.9855 ± 0.0064 and 0.93 ± 0.035, respectively. Moreover, the “TCF/Wnt firefly luciferase reporter signal” value with DLD1 [3] stood at 0.883 ± 0.072; in the assay on SW480 [4] it was 0.979 ± 0.03.
As for `CN(C)CCc1c[nH]c2ccc(C[C@H]3COC(=O)N3)cc12`, the cell viability with DLD1 [1] turned out to be 0.931 ± 0.059; with HCT116, 1.08 ± 0.078; in the assay on SW480 [2], 1.04 ± 0.014. The “TCF/Wnt firefly luciferase reporter signal” value with DLD1 [3] worked out at 1.03 ± 0.021; in the assay on SW480 [4], 0.95 ± 0.069.
On the same counts, the results for `C=CCCCCCCCCC(=O)O` are 1.03 ± 0.072, 1.08 ± 0.13, 1 ± 0.022, 1.01 ± 0.025 and 1 ± 0.037.
Regarding `COc1cc2occ(-c3ccc(O)cc3)c(=O)c2cc1O` [Kakkatin], the cell viability in the assay with DLD1 [1] amounted to 1.04 ± 0.028; in the assay with HCT116, 1.06 ± 0.14; in the assay on SW480 [2] it was 1.01 ± 0.044. The entries for the “TCF/Wnt firefly luciferase reporter signal” value in the assay with DLD1 [3] and in the assay with SW480 [4] were 1.22 ± 0.028 and 1.09 ± 0.064, respectively.
For the compound `C[C@@H]([C@H]1OC(C)(C)[C@@H](O)[C@H]1O)[C@@H]1CC[C@]2(C)C3=CC[C@H]4C(C)(C)C(=O)CC[C@]4(C)[C@H]3CC[C@@]12C`, the cell viability with DLD1 [1] worked out at 1.1 ± 0.19; in the assay on HCT116, 0.998 ± 0.1; in the assay with SW480 [2], 1.07 ± 0.042. In addition, the figures for the “TCF/Wnt firefly luciferase reporter signal” value with DLD1 [3] and with SW480 [4] were 1.01 ± 0.084 and 0.884 ± 0.065, respectively.

(Values after the supplement of paper PMC6522484.)
